About 220 (9.2%) of roughly 2,400 compounds were called active. Only a selection was taken, and actives are over-represented in it overall. Values without a mark were called inactive.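 The calls were made as follows: active = signal change above the mean of dofetilide-free buffer controls plus 3 SD, so a positive margin; inactive = the rest.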

This test in a line: thallium signal changes without hERG – cell-based, CHO-K1 parental line, FluxOR thallium flux, counter-screen for hERG block protection project, confirmation (AID 1839).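 Also: compounds applied alone with no dofetilide to cells lacking hERG.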 The conditions noted are these: CHO-K1 parental cells, FluxOR thallium flux fluorescence; at 10 µM.
In the case of `Cc1cccc(NC(=O)CN2C(=O)S/C(=C\c3ccc(-c4cccc(C(=O)O)c4C)o3)C2=O)c1`, the signal change vs control minus 3*SD hit threshold (margin above threshold, higher = more increase) is -29.7%.

On to `Cc1nnc(C)n1/N=C/c1cc(Br)cc(Br)c1O`, for which the signal change vs control minus 3*SD hit threshold (margin above threshold, higher = more increase) is -18.1%.

As to `C=CCn1c(=S)[nH]c2sc3c(c2c1=O)CCCC3`, the signal change vs control minus 3*SD hit threshold (margin above threshold, higher = more increase) was 3.6% (active).

Regarding `Cc1cc2ccccn2c1C(=S)NC(=O)c1ccccc1`, the signal change vs control minus 3*SD hit threshold (margin above threshold, higher = more increase) was 2.8% (active).

`O=C1NC(=S)/C(=C\c2ccc(-c3ccccc3Cl)o2)S1`: the signal change vs control minus 3*SD hit threshold (margin above threshold, higher = more increase) was -34.6%.

Turning to `CCCCOC(=O)c1ccc(NC(=S)NC(=O)c2c(Br)c(C)nn2C)cc1`, the signal change vs control minus 3*SD hit threshold (margin above threshold, higher = more increase) was 6.3% (active).

In the case of `CN1C(=O)/C(=N\OC(=O)c2cccc3ccccc23)c2ccccc21`, the signal change vs control minus 3*SD hit threshold (margin above threshold, higher = more increase) was -18.7%.

As for `CCOc1ccc(-c2c(=O)n(O)c3ccccc3[n+]2[O-])cc1`, the signal change vs control minus 3*SD hit threshold (margin above threshold, higher = more increase) is 19.7% (active).

Take `Cc1cc(=S)nc(-c2ccccn2)[nH]1`: the signal change vs control minus 3*SD hit threshold (margin above threshold, higher = more increase) was -18.7%.

`COC(=O)C1=NN(C(=O)c2cccc(Br)c2)C(O)(c2ccc(Cl)cc2)C1` (configuration not stated): the signal change vs control minus 3*SD hit threshold (margin above threshold, higher = more increase) was 64.5% (active).

Consider `COc1ccccc1C(=O)NNC(=O)C(=O)NCc1ccccc1`, for which the signal change vs control minus 3*SD hit threshold (margin above threshold, higher = more increase) was 3.6% (active).

As for `O=C(O)c1cc(NN=C2c3ccccc3-c3ccccc32)ccc1Cl`, the signal change vs control minus 3*SD hit threshold (margin above threshold, higher = more increase) was 3.2% (active).

On to `CCCN(Cc1ccccc1)C(=S)NC(=O)c1ccccc1[N+](=O)[O-]`, for which the signal change vs control minus 3*SD hit threshold (margin above threshold, higher = more increase) was 24.3% (active).

For the molecule `CCC1(c2ccc(Cl)cc2)NC(=S)N(c2ccccc2)N1` (configuration not stated), the signal change vs control minus 3*SD hit threshold (margin above threshold, higher = more increase) was 40.1% (active).

As for `O=C(CCc1ccccc1)NC(=S)Nc1cc(C(F)(F)F)ccc1N1CCOCC1`, the signal change vs control minus 3*SD hit threshold (margin above threshold, higher = more increase) is -29.5%.

As to `CN(c1ccccc1)S(=O)(=O)c1ccc(Cl)c(C(=O)Nc2nn[nH]n2)c1`, the signal change vs control minus 3*SD hit threshold (margin above threshold, higher = more increase) was -24.2%.

Turning to `CCCN(CC1CC1)C(=S)Nc1ccccc1F`, the signal change vs control minus 3*SD hit threshold (margin above threshold, higher = more increase) was -25.8%.

On to `O=C(CSc1nc2cc(Cl)ccc2s1)c1cc2ccccc2o1`, for which the signal change vs control minus 3*SD hit threshold (margin above threshold, higher = more increase) is -23%.

`CC(C)CCn1c(=S)[nH]c2ncccc2c1=O`: the signal change vs control minus 3*SD hit threshold (margin above threshold, higher = more increase) was -18.3%.

Take `CSC1=C(C#N)C(CC(C)C)C2=C(CCCC2=O)N1` (configuration not stated): the signal change vs control minus 3*SD hit threshold (margin above threshold, higher = more increase) was -26.3%.

Regarding `CC(=O)NC(CSC(CC(=O)c1ccco1)c1ccc(C)cc1)C(=O)O` (configuration not stated), the signal change vs control minus 3*SD hit threshold (margin above threshold, higher = more increase) was -32.8%.

As for `O=C(O)c1ccc2c(c1)C(=O)N(c1cc([N+](=O)[O-])ccn1)C2=O`, the signal change vs control minus 3*SD hit threshold (margin above threshold, higher = more increase) was -24.2%.

For `CCOC(=O)c1ccc(Oc2cc(C)nc(SC)n2)cc1`, the signal change vs control minus 3*SD hit threshold (margin above threshold, higher = more increase) is -8.1%.

Take `O=S(=O)(Nc1nc(-c2sccc2Cl)cs1)c1cc(Cl)ccc1Cl`: the signal change vs control minus 3*SD hit threshold (margin above threshold, higher = more increase) is 15.7% (active).

For the molecule `CC(=O)c1ccc2c(c1)OCCOCCOCCO2`, the signal change vs control minus 3*SD hit threshold (margin above threshold, higher = more increase) is -35.7%.

Consider `C=CCn1c(=S)[nH]c2scc(-c3cccs3)c2c1=O`, for which the signal change vs control minus 3*SD hit threshold (margin above threshold, higher = more increase) was 37.4% (active).

Take `CN(C(=S)NC(=O)c1ccccc1)C1CCCCC1`: the signal change vs control minus 3*SD hit threshold (margin above threshold, higher = more increase) was -23.6%.

Consider `C=CCn1c(=S)[nH]c2ccc(Br)cc2c1=O`, for which the signal change vs control minus 3*SD hit threshold (margin above threshold, higher = more increase) was -17.4%.

As for `COc1cccc(OCC(=O)NNC(=O)C(=O)Nc2ccc(OC)cc2OC)c1`, the signal change vs control minus 3*SD hit threshold (margin above threshold, higher = more increase) is -21.1%.

Consider `CCCCCC/C(C)=C1/SC(=S)NC1=O`, for which the signal change vs control minus 3*SD hit threshold (margin above threshold, higher = more increase) was 39.1% (active).

Regarding `O=c1c(Cc2ccccc2)c(O)nc2n1CCCS2`, the signal change vs control minus 3*SD hit threshold (margin above threshold, higher = more increase) was -25.5%.

For `C/C(=N\NC(=O)c1ccoc1C)c1cccc2ccccc12`, the signal change vs control minus 3*SD hit threshold (margin above threshold, higher = more increase) is -5.5%.

`O=c1c2cc(Br)ccc2nc(-c2ccc([N+](=O)[O-])cc2)n1O`: the signal change vs control minus 3*SD hit threshold (margin above threshold, higher = more increase) is 6.7% (active).

Take `CCN(CC)c1ccc(NC(=S)NC(=O)c2cccs2)cc1`: the signal change vs control minus 3*SD hit threshold (margin above threshold, higher = more increase) was -20.8%.

Turning to `Oc1ccc(Cl)cc1C1=NNC(c2cccs2)C1` (configuration not stated), the signal change vs control minus 3*SD hit threshold (margin above threshold, higher = more increase) was -19.1%.

Take `Cc1cc(=O)[nH]c(=S)n1-c1ccccc1`: the signal change vs control minus 3*SD hit threshold (margin above threshold, higher = more increase) was -38.5%.

Turning to `CCOc1ccc2[nH]c(=O)c(CN(Cc3ccc(C)cc3)C(=O)N3CCCC3)cc2c1`, the signal change vs control minus 3*SD hit threshold (margin above threshold, higher = more increase) is -28%.

`CC(C)(C)Cc1nnc(NC(=O)c2ccco2)s1`: the signal change vs control minus 3*SD hit threshold (margin above threshold, higher = more increase) is -32.3%.

Turning to `Cn1c(=O)c2c(nc(Cl)n2CC(=O)N2CCCCC2)n(C)c1=O`, the signal change vs control minus 3*SD hit threshold (margin above threshold, higher = more increase) is -27.9%.

Regarding `CC(=O)c1c(N2CCN(Cc3ccccc3)CC2)[nH]c(-c2ccccc2)nc1=S`, the signal change vs control minus 3*SD hit threshold (margin above threshold, higher = more increase) was -16.4%.

Consider `Clc1cccc(OCCCN2CCCC2)c1Cl`, for which the signal change vs control minus 3*SD hit threshold (margin above threshold, higher = more increase) is -24.8%.

For the molecule `CCc1ccc(C(C)NC(=O)c2ccc(F)cc2)cc1` (configuration not stated), the signal change vs control minus 3*SD hit threshold (margin above threshold, higher = more increase) was -6.8%.

`CN(C(=S)NC(=O)c1ccccc1Br)C1CCCCC1`: the signal change vs control minus 3*SD hit threshold (margin above threshold, higher = more increase) was -13.4%.

For the molecule `COc1ccc(C(=O)NNC(=O)C(=O)Nc2ccc(C)cc2)cc1`, the signal change vs control minus 3*SD hit threshold (margin above threshold, higher = more increase) was -5.7%.

With `Cc1ccc2[nH]c(C(=O)O)c(-c3ccccc3)c2c1`, the signal change vs control minus 3*SD hit threshold (margin above threshold, higher = more increase) was -18.6%.

As for `ON/C=N/C(=S)Nc1ncc(C(F)(F)F)cc1Cl`, the signal change vs control minus 3*SD hit threshold (margin above threshold, higher = more increase) was 6.1% (active).

Consider `CCc1nnc(NC(=O)CSc2nc(-c3ccccc3)cc(-c3ccc(OC)cc3)c2C#N)s1`, for which the signal change vs control minus 3*SD hit threshold (margin above threshold, higher = more increase) is -33.2%.

For `Cc1ccc(C)c(NC(=S)NNC(=O)c2csc3c2CCC(C)C3)c1` (configuration not stated), the signal change vs control minus 3*SD hit threshold (margin above threshold, higher = more increase) is -16.3%.

As to `O=C(O)c1cc(N/N=C/c2ccc(-c3ccccc3)cc2)ccc1Cl`, the signal change vs control minus 3*SD hit threshold (margin above threshold, higher = more increase) was -29.5%.

For the molecule `Cc1ccc(Cn2c(=S)[nH]c3ccccc3c2=O)cc1`, the signal change vs control minus 3*SD hit threshold (margin above threshold, higher = more increase) was -14.9%.

In the case of `COc1cc(C(=O)Nc2ccc(O)cc2C(=O)O)ccc1OC(C)=O`, the signal change vs control minus 3*SD hit threshold (margin above threshold, higher = more increase) was -19.9%.

On to `CC(C)OC(=O)c1c2nc3ccccc3nc2n2c1[nH]c(=O)c1ccccc12`, for which the signal change vs control minus 3*SD hit threshold (margin above threshold, higher = more increase) was 29.4% (active).

For the molecule `Cc1ccc(/C=N/NC(=O)c2cc(C)oc2C)o1`, the signal change vs control minus 3*SD hit threshold (margin above threshold, higher = more increase) was -22.9%.

As to `O=C1CSC(=S)N1/N=C/c1cc(Br)ccc1O`, the signal change vs control minus 3*SD hit threshold (margin above threshold, higher = more increase) is -42.6%.

With `CC(NC(=O)NC1CCCCC1)c1ccc2c(c1)OCO2` (configuration not stated), the signal change vs control minus 3*SD hit threshold (margin above threshold, higher = more increase) was -5.4%.

As for `COc1ccc(CCNC(=O)c2cc3ccccc3oc2=O)cc1`, the signal change vs control minus 3*SD hit threshold (margin above threshold, higher = more increase) is -38.8%.

`O=C(NC(=S)Nc1ccccc1)c1ccc(Br)o1`: the signal change vs control minus 3*SD hit threshold (margin above threshold, higher = more increase) was -17.9%.

On to `Cc1[nH]c(-c2ccccn2)nc(=S)c1Cl`, for which the signal change vs control minus 3*SD hit threshold (margin above threshold, higher = more increase) is 18.1% (active).

On to `Cc1noc(C)c1-c1nnc(-c2ccc(C(F)(F)F)cc2)o1`, for which the signal change vs control minus 3*SD hit threshold (margin above threshold, higher = more increase) is -18.1%.

With `CC(C)OC(=O)c1c(NS(=O)(=O)c2ccccc2)sc2c1CCCC2`, the signal change vs control minus 3*SD hit threshold (margin above threshold, higher = more increase) is -18.4%.

Turning to `Cc1ccc2nc(NC(=S)NC(=O)c3cccs3)sc2c1`, the signal change vs control minus 3*SD hit threshold (margin above threshold, higher = more increase) is -3.1%.

Regarding `C=CCn1c(=S)[nH]c2nc3c(cc2c1=O)CCCC3`, the signal change vs control minus 3*SD hit threshold (margin above threshold, higher = more increase) was -15.7%.

(Values after PubChem BioAssay AID1839 (Johns Hopkins Ion Channel Center, 2009).)
